Source: PubChem
NS1 inh: qHTS Assay for Inhibitors of Influenza NS1 Protein Function; Potency, µM (titrated, usually from 46.1 µM), for the others: at the top dose activity, positive = more growth; hit rate 0.4% among 270,000; calls by dose curve; further: potency means the concentration at half of the fitted maximal effect; actives are rising curves; nearly all actives have a fitted effect of over 50% in size
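Growth recovery, yeast-based: influenza A NS1 expressed in S. cerevisiae causes slow growth, and suppressors are detected by OD600. The parent strain without NS1 is used as positive control.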
Cycloheximide cs: Cycloheximide Counterscreen for Small Molecule Inhibitors of Shiga Toxin | hit rate 12% among 300,000 | cell reporter, cycloheximide protein synthesis inhibition counterscreen | max response, % | AID 2314, 2010; in the data active means max response mostly above about 13%, no sharp cut-off; inactive means mostly below about 14%; further: read at 38.3 µM for the half of the compounds with a filed dose; 0% is about no effect
Shiga toxin inh: A qHTS for Small Molecule Inhibitors of Shiga Toxin; Vero cells, Shiga toxin protein synthesis inhibition reporter; inhibition, % at 38.7 µM; hit rate 9.2% among 290,000; AID 2315, 2010; in the data active means inhibition mostly above about 28%, no sharp cut-off; inactive means mostly below about 43%; further: 0% is about no effect
LmPK inhibitor: qHTS Assay for Inhibitors of Leishmania Mexicana Pyruvate Kinase (LmPK) | Q27686 | purified LmPK, Kinase-Glo ATP luminescence, 1 h | Potency, µM (doses to about 57.5 µM), without a hit: at the highest dose activity change, negative = inhibition, actives largely listed as inhibitors | hit rate 0.37% among 290,000 | AID 1721, 2009; further: potency means the concentration at half of the fitted maximal effect; on the % scale 0 is the no-effect control and ±100 the full control effect
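Pyruvate kinase activity monitored as ATP production (luciferase luminescence). Conditions: 0.1 nM enzyme, 0.5 mM PEP, 0.1 mM ADP, 1 h, RT; normalized against uninhibited and no-enzyme wells.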
Giardia FBPA inh: qHTS Assay for Inhibitors of Fructose-1,6-bisphosphate Aldolase from Giardia Lamblia; A8B2U2; purified Giardia FBPA; Potency, µM (highest dose often 59.6 µM), for inactives: at the highest dose activity, negative = inhibition, hits mostly inhibitors; hit rate 0.71% among 290,000; further: potency means the concentration at half of the fitted maximal effect; on the % scale 0 is the no-effect control and ±100 the full control effect; nearly all actives have a fitted effect of over 55% in size
Target sequence (A8B2U2 whole entry, looked up): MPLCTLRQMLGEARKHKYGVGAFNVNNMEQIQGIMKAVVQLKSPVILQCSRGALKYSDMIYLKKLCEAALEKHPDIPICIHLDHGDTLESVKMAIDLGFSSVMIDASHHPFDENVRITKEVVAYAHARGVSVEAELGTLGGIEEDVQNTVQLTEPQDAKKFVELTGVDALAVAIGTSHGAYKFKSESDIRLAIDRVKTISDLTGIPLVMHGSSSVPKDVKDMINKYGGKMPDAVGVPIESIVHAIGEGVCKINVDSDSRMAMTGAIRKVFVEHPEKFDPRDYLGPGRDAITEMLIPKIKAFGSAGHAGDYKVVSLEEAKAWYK
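Giardia FBPA (40 nM reagent) was preincubated 10 min at RT with compound (up to 57.5 uM final), then substrate plus GAPDH/TPI/NAD/arsenate coupling system with diaphorase/resazurin was added; resorufin fluorescence (525/598 nm) was read after 20 min.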
The depositor's hits bear a star; ? = inconclusive; . = no result shown; [ ] = remark or other dose. The list is not random: actives were taken first. Their share in the collection is about 14%. Unless noted, the call rests on the fitted dose curve; in most records, active means well fitted curve in the direction sought with a large enough effect; inconclusive means small, poorly fitted or top-dose-only effect, or another doubt; inactive means no such curve, though single readings can be large; an effect the other way counts as inactive or inconclusive.

SMILES | NS1 inh | Cycloheximide cs | Shiga toxin inh | LmPK inhibitor | Giardia FBPA inh
N/C(=N\OC(=O)C12CC3CC(CC(C3)C1)C2)c1ccccc1 | -16% | 4 | 21 | 1% | 6%
COC(=O)c1ccc(COc2cccnc2[N+](=O)[O-])cc1 | -19% | 24* | 35* | -5% | 9%
O=C(c1ccc(F)cc1)c1cc2ccccc2o1 | -1% | 26* | 41* | -5% | 0%
Cc1ccc(CNC(=O)c2ccc(N3CCC4(CC3)CC(c3ccccc3)=NO4)c(NC(=O)c3ccc(Br)cc3)c2)cc1 | 24% | 4 | 18 | -4% | 10%
CCC(=O)N1CCN(c2ccc(NC(=O)c3ccc4c(c3)OCCO4)cc2)CC1 | . | 19* | 36 | 2% | 3%
Cc1cc(NC(=O)c2cc(-c3ccccc3)on2)n(-c2ccccc2)n1 | -15% | 1 | -6 | 2% | 3%
CCCN1CCN(C(=O)Cn2cnc3ccc(S(=O)(=O)N4CCC(C)CC4)cc3c2=O)CC1 | . | 4 | -14 | 1% | 8%
Cn1cnc(S(=O)(=O)N2CCN(C(c3ccc(F)cc3)c3ccc(F)cc3)CC2)c1 | -15% | 0 | -6 | -1% | 3%
COc1ccc2c(c1)O[C@H](c1cccc(C(F)(F)F)c1)[C@@H](O)C2=O | . | . | . | . | -1%[12.9 µM]
O=C(CN1C(=O)C2C3CCC(C3)C2C1=O)OCC(=O)c1ccc(Br)cc1 (configuration not stated) | -10% | 11 | -4 | -6% | .
c1ccc2c(c1)nc1n2C2(N3CCOCC3)CCCC2C1N1CCOCC1 (configuration not stated) | -1% | 10* | 42 | -4% | -6%
c1ccc(CSc2ccc(-c3ccc4c(c3)OCO4)nn2)cc1 | -17% | 27* | 38 | -2% | 3%
Nc1n[nH]c(N)c1N=Nc1cccc(F)c1 | 10% | 16 | 34* | -1% | 0%
Cc1ccccc1OCCn1cnc2c(N)ncnc21 | 15% | 11* | 15 | 3% | -4%
Brc1ccc(OCCOc2cccc3cccnc23)cc1 | 3% | -3 | 15 | -5% | -5%
CC(=O)Nc1ccc(OCC(O)CN2CCN(c3ccc(F)cc3)CC2)cc1 (configuration not stated) | 12% | -1 | . | -2% | 2%
COc1ccc(-n2c(-c3ccc(C)cc3)nc3ccccc3c2=O)cc1 | -4% | 32* | 58* | 4% | -8%
NC(=O)C1CCN(C(=O)c2ccc3nc(-c4ccccc4)c(-c4ccccc4)nc3c2)CC1 | -15% | 1 | -4 | 5% | .
Cc1cccc(Nc2nc(-c3c(C)nc4ccccn34)cs2)c1 | -11% | 0 | -19 | 2% | -28%
CCc1ccc(Nc2n[n+](-c3ccccc3)c(-c3ccc(C(=O)O)cc3)s2)cc1 | 15% | -1 | 17 | 7% | ?
O=C(NCc1ccccn1)Nc1ccccc1Cl | 1% | 25* | 32* | -6% | 0%
CNC(=S)Nc1ccc(OC(F)(F)F)cc1 | . | 4 | -3 | 2% | 0%
COc1ccc(-c2csc3nc(-c4cccnc4)nc(Cl)c23)cc1OC | 2% | 4 | -8 | 2% | 1%
c1ccc(Cn2nc(-c3ccccc3)nc2-c2ccccc2)cc1 | -14% | 54* | 52* | -9% | -8%
Clc1nc(-c2ccccc2)cc(-c2ccccc2)n1 | -6% | 17* | 17 | 0% | -1%
SMILES | NS1 inh | Cycloheximide cs | Shiga toxin inh | LmPK inhibitor | Giardia FBPA inh
O=C(CN1C(=O)S/C(=C\c2ccc(Cl)cc2)C1=O)NCCCn1ccnc1 | 16% | 17* | 26 | -1% | .
CC1(C)CCC(NC(=O)[C@@H](N)CCC(=O)O)CC1 | 0% | . | . | . | -4%
O=C(NNc1nc(-c2ccccc2)cs1)c1ccccc1 | 22% | 19 | 40 | 5% | 15%
O=C(Nc1cccc([N+](=O)[O-])c1)C(=O)N1CCCCC1 | 1% | 43* | 69* | ? | 4%
CN(C)c1ccc(N2C(=NC(=O)C3CCCO3)SC3CS(=O)(=O)CC32)cc1 (configuration not stated) | -5% | 38* | 21 | 0% | .
Cc1cc(/C=C2/C(=N)N3C(=NC2=O)SN=C3S(C)(=O)=O)c(C)n1-c1ccccc1F | . | 6 | 61 | -2% | ?
COCC(=O)N1CCC[C@@]2(CCN(C(c3ccccc3)c3ccccc3)C2)C1 | . | . | . | . | 7%
COc1ccc(-c2nc(C3CCCCC3)no2)cc1OC | -53% | 53* | 163* | 0% | 0%
COc1cc(C2=NOC(C(=O)Nc3ccc4c(c3)OCO4)C2)cc(OC)c1OC (configuration not stated) | -12% | 18* | 25 | -12% | -3%
COc1cc(/C=C2\COC/C(=C\c3cc(OC)c(OC)c(OC)c3)C2=O)cc(OC)c1OC | 0% | 28* | 44* | 5% | -4%
CC(=O)n1cc(/C=N/NC(N)=S)c2ccccc21 | . | 17 | -12 | 14% | ?
N/C(=N\OC(=O)CCCN1C(=O)c2ccccc2C1=O)c1ccccn1 | . | 1 | -3 | 0% | 0%
CN(C)C(=O)C1Cc2ccccc2CN1S(=O)(=O)c1cccs1 (configuration not stated) | -1% | -3 | 10 | 3% | 4%
Fc1ccc(C2CC(c3ccco3)=Nc3ccccc3S2)cc1 (configuration not stated) | . | 10 | 25 | 14% | ?
CCC1(C)Cc2c(C#N)c(N)n(-c3ccccc3)c(=S)c2CO1 (configuration not stated) | 3% | -1 | 7 | -2% | 1%
Cc1ccc2c(c1)COc1c3ccc(C(=O)NC(C)C)cc3nn1-2 | -9% | 35* | 76* | -4% | 5%
CN1CCN(C(=O)Cn2ncc3c([nH]c4ccccc43)c2=O)CC1 | -11% | -2 | 5 | -1% | .
COc1ccc(C)cc1NC(=O)c1ccc(NS(=O)(=O)c2cccs2)cc1 | 8% | -4 | -7 | -3% | 7%
O=C(Nc1ccc2nc(-c3cccnc3)[nH]c2c1)C1CCCCC1 | -17% | 6 | 16 | 1% | 0%
O=C(COc1ccc(S(=O)(=O)N2CCOCC2)cc1)N1CCN(c2ccccc2)CC1 | -17% | -1 | 8 | 1% | -1%
COc1ccc(C(=O)CSc2nnc(CNc3ccc(F)cc3)o2)cc1 | . | -2 | 9 | 8% | -1%
O=[N+]([O-])c1cccnc1NCCNc1ncc(C(F)(F)F)cc1Cl | 7% | 39* | 77* | -2% | -8%
CSCCC(=O)Nc1ccc(C(C)=O)cc1 | 0% | 27* | 114 | -4% | -1%
